The text below walks through data of PubChem BioAssay (EPA / NIEHS).

Calls of active or inactive are those of the source. The calls were made as follows: active = hit-call score of the fitted dose curve at least 0.9, where 1 is the maximum; inactive = score below 0.9.

Holding throughout (conditions): primary human HUVEC with PBMC; actives raise or lower the signal
A short description of assay [1]: BSK_LPS_PGE2: BioMAP Diversity Plus: LPS Assay for Prostaglandin E2 (PGE2) Biomarker Activity (AID 2283082).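 As to AC50: secreted prostaglandin E2 measured by ELISA in LPS-stimulated co-culture.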 In short, it runs like this: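 ELISA read-out of PGE2 from human umbilical vein endothelial cells co-cultured with peripheral blood mononuclear cells under LPS, 24 h post-dose. Gain or loss of signal scored relative to DMSO baseline.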
Read-out in assay [2]: Macrophage colony-stimulating factor (MCSF), CSF1 (gene 1435)
Nature of the assay: BSK_LPS_MCSF: BioMAP Diversity Plus: LPS Assay for Macrophage colony-stimulating factor (MCSF) Biomarker Activity (AID 2283083). A digest of the protocol:
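HUVEC + PBMC co-culture (human primary), 24 h post-dose; M-CSF by ELISA; gain/loss of signal fitted bidirectionally vs DMSO baseline.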

Read-out in assay [3]: Tissue Factor, F3 (gene 2152)
Description: BSK_LPS_TissueFactor: BioMAP Diversity Plus: LPS Assay for Tissue Factor Biomarker Activity (AID 2283084). In short, it runs like this:
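HUVEC/PBMC co-culture, LPS-activated; CD142 ELISA read 24 h post-dose; bidirectional curve fit vs DMSO negative control.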

Read-out in assay [4]: Tumor necrosis factor (Homo sapiens) (UniProt P01375)
Nature of the assay: BSK_LPS_TNFa: BioMAP Diversity Plus: LPS Assay for Tumour Necrosis Factor alpha (TNFa) Biomarker Activity (AID 2283085).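 As to AC50: TNFa protein level quantified by ELISA in the co-culture.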 In short, it runs like this: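 HUVEC/PBMC co-culture, LPS-stimulated; 24 h post-dose; TNFa by ELISA; gain or loss of signal fitted bidirectionally vs DMSO baseline.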

Read-out in assay [5]: Vascular cell adhesion molecule 1 (VCAM1), VCAM1 (gene 7412)
Description: BSK_LPS_VCAM1: BioMAP Diversity Plus: LPS Assay for Vascular cell adhesion molecule 1 (VCAM1) Biomarker Activity (AID 2283086). A digest of the protocol: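 ELISA read-out of VCAM-1 at 24 h post-dosing in an LPS-driven HUVEC/PBMC primary human co-culture; gain or loss of signal fitted bidirectionally against DMSO baseline. Cytotoxicity tracked in parallel cultures by SRB total-protein staining.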

Read-out in a further assay: CD38, CD38 (gene 952)
Description: BSK_SAg_CD38: BioMAP Diversity Plus: SAg Assay for CD38 Biomarker Activity (AID 2283087). In short, it runs like this:
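Measures CD38 on a human endothelial/PBMC co-culture driven by SEB and TSST-1, 24 h after compound exposure, using ELISA with fluorescence detection; DMSO defines baseline for bidirectional curve fitting.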

Read-out in another assay: CD40, CD40 (gene 958)
Description: BSK_SAg_CD40: BioMAP Diversity Plus: SAg Assay for CD40 Biomarker Activity (AID 2283088). A digest of the protocol: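 HUVEC/PBMC co-culture, 24 h post-dose; CD40 by ELISA, fluorescence intensity; bidirectional fit vs DMSO negative control.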

Read-out in the next assay: CD69, CD69 (gene 969)
Description: BSK_SAg_CD69: BioMAP Diversity Plus: SAg Assay for CD69 Biomarker Activity (AID 2283089).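 As to AC50: cell surface CD69 protein quantified by ELISA with fluorescence detection.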 A digest of the protocol: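 Values derive from bidirectional fitting relative to DMSO vehicle. Cells: umbilical vein endothelium plus peripheral blood mononuclear cells, treated 24 h before fluorescent ELISA for CD69.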

Read-out in assay [6]: Monocyte Chemoattractant Protein-1 (MCP1), CCL2 (gene 6347)
Description: BSK_SAg_MCP1: BioMAP Diversity Plus: SAg Assay for Monocyte Chemoattractant Protein-1 (MCP1) Biomarker Activity (AID 2283090). In short, it runs like this: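 Values derive from bidirectional fitting of ELISA-measured MCP1 against DMSO controls. Readings were taken 24 h after dosing human vascular endothelial cells co-cultured with peripheral blood mononuclear cells under superantigen stimulation.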

Read-out in assay [7]: E-selectin (Homo sapiens) (UniProt P16581)
Description: BSK_SAg_Eselectin: BioMAP Diversity Plus: SAg Assay for Eselectin Biomarker Activity (AID 2283091). A digest of the protocol:
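E-selectin ELISA readout at 24 h post-dosing in human umbilical vein endothelial cell/PBMC co-culture; gain or loss of signal fitted relative to DMSO baseline.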

Tumor necrosis factor (Homo sapiens), sequence (P01375 whole entry, looked up): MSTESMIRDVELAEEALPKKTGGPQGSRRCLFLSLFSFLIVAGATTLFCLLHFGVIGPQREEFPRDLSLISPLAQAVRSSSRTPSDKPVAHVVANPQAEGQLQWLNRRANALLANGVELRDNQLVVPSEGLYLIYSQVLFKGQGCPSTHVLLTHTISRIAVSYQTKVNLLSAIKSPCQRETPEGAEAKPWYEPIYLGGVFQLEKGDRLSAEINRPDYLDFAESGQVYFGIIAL
E-selectin (Homo sapiens), sequence (P16581 whole entry, looked up): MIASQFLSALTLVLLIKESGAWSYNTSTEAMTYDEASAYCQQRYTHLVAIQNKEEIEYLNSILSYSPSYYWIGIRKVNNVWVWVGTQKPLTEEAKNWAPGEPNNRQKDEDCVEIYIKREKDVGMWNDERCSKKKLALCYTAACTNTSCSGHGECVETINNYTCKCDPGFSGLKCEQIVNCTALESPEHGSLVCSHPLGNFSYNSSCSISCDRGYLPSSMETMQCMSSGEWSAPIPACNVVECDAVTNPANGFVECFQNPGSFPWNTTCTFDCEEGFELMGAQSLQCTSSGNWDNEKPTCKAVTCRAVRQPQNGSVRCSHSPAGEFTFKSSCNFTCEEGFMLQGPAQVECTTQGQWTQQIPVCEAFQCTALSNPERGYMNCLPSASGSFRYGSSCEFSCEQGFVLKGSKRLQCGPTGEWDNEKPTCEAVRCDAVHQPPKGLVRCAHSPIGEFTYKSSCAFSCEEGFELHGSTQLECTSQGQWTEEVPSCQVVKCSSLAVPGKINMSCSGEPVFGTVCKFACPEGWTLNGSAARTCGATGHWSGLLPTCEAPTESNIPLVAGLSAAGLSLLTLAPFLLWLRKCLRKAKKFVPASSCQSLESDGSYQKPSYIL

For `C1N2CN3CN1CN(C2)C3`, the outcome was “inactive” in assay [1]; “inactive” in [2]; “inactive” in assay [3]; “inactive” in [4]; “inactive” in assay [5]; “inactive” with CD38, CD38 (gene 952). Further, the outcome with CD40, CD40 (gene 958) is “inactive”; with CD69, CD69 (gene 969), “inactive”; in assay [6], “inactive”; in assay [7], “inactive”.

What is called AC50 is the midpoint of the concentration-response curve, whichever way the signal moves. For `C=CCCCCCCCCC(=O)O`, the AC50 is 8.17 µM (active) in assay [1] and 0.74 µM (active) in assay [4]. For the same molecule, the outcome is “inactive” in [2]; “inactive” in assay [3]; “inactive” in [5]; “inactive” with CD38, CD38 (gene 952); “inactive” with CD40, CD40 (gene 958); “inactive” with CD69, CD69 (gene 969). Moreover, the result in assay [6] and in assay [7] was inactive.

Regarding `Nc1nc2ncc(CNc3ccc(C(=O)N[C@@H](CCC(=O)O)C(=O)O)cc3)nc2c(=O)[nH]1`, the outcome in assay [1] is “inactive”; in assay [2], “inactive”; in assay [3], “inactive”; in assay [4], “inactive”; in assay [5], “inactive”; with CD38, CD38 (gene 952) it was “inactive”. For the same molecule, the outcome is “inactive” with CD40, CD40 (gene 958); “inactive” in the assay with CD69, CD69 (gene 969); “inactive” in assay [6]; “inactive” in assay [7].

With `NC(=O)NO`, the outcome is “inactive” in assay [1]; “inactive” in [2]; “inactive” in assay [3]; “inactive” in assay [4]; “inactive” in assay [5]; “inactive” with CD38, CD38 (gene 952). Also, the outcome with CD40, CD40 (gene 958) was “inactive”; with CD69, CD69 (gene 969), “inactive”; in assay [6], “inactive”; in [7], “inactive”.

Take `O=C(O)CCN(C1(C(=O)NO)CCCC1)S(=O)(=O)c1ccc(Oc2ccc(F)cc2)cc1`: the outcome in assay [1] is “inactive”; in [2], “inactive”; in [3], “inactive”; in assay [4], “inactive”; in assay [5], “inactive”; in the assay with CD38, CD38 (gene 952) it was “inactive”. The outcome in the assay with CD40, CD40 (gene 958) is “inactive”; in the assay with CD69, CD69 (gene 969), “inactive”; in assay [6], “inactive”; in assay [7], “inactive”.

On to `CC(C)CCO`, for which the outcome is “inactive” in [1]; “inactive” in assay [2]; “inactive” in [3]; “inactive” in [4]; “inactive” in assay [5]; “inactive” with CD38, CD38 (gene 952). Also, the outcome with CD40, CD40 (gene 958) is “inactive”; in the assay with CD69, CD69 (gene 969), “inactive”; in assay [6], “inactive”; in [7] it was “inactive”.

Turning to `CC(C)=CCCC(C)=CC=O`, the outcome was “inactive” in [1]; “inactive” in assay [2]; “inactive” in [3]; “inactive” in [4]; “inactive” with CD38, CD38 (gene 952); “inactive” with CD40, CD40 (gene 958). Also, the outcome with CD69, CD69 (gene 969) was “inactive”; in [6] it was “inactive”; in [7], “inactive”. The AC50 in [5] is 33.7 µM (active).

On to `CCOC(=O)COc1ccc2c(c1)CC(NCC(O)c1cccc(Cl)c1)CC2` (stereo not given), for which the AC50 is 27.6 µM (active) in assay [1]; 34.5 µM (active) in [2]; 31.3 µM (active) in [5]; 29.2 µM (active) with CD38, CD38 (gene 952); 28.8 µM (active) in the assay with CD40, CD40 (gene 958); 18.3 µM (active) with CD69, CD69 (gene 969). Moreover, the AC50 in assay [6] is 27.7 µM (active). Also, the result in assay [3], in assay [4] and in assay [7] was inactive.

In the case of `Nc1ccc(Nc2ccccc2)cc1`, the AC50 in [1] was 1.44 µM (active); in assay [2], 8.31 µM (active); in assay [4], 20 µM (active); in assay [5] it was 7.32 µM (active); with CD38, CD38 (gene 952), 3.97 µM (active); with CD40, CD40 (gene 958) it was 3.97 µM (active). In addition, the AC50 in the assay with CD69, CD69 (gene 969) was 3.97 µM (active); in assay [6], 9.88 µM (active); in [7] it was 2.72 µM (active). Moreover, the result in assay [3] was inactive.

Regarding `CC(C)CCCCCCOC(=O)c1ccc(C(=O)OCCCCCCC(C)C)c(C(=O)OCCCCCCC(C)C)c1`, the outcome was “inactive” in [1]; “inactive” in assay [2]; “inactive” in [3]; “inactive” in assay [4]; “inactive” in [5]; “inactive” in the assay with CD38, CD38 (gene 952). The outcome with CD40, CD40 (gene 958) was “inactive”; with CD69, CD69 (gene 969), “inactive”; in assay [6], “inactive”; in assay [7] it was “inactive”.
